# Compounds with a hit are over-represented: about 13% of the library has one in this group of screens.
# Cycloheximide cs: affects cycloheximide protein synthesis inhibition readout, counter-screen; max response, %; actives 12% (n = 300,000); cell reporter, cycloheximide protein synthesis inhibition counterscreen; in the data active = max response mostly above about 13%, no sharp cut-off; inactive = mostly below about 14%; also: read at 38.3 µM for the half of the compounds with a filed dose; 0% is about no effect
# Shiga inhibitor: blocks Shiga toxin action in Vero cells. actives 9.2% (n = 290,000). inhibition, % at 38.7 µM. Vero cells, Shiga toxin protein synthesis inhibition reporter. AID 2315; in the data active = inhibition mostly above about 28%, no sharp cut-off; inactive = mostly below about 43%; also: 0% is about no effect
# LASV entry inh: blocks Lassa virus binding to or entry into cells. AID 540256. actives 1.2% (n = 300,000). Lassa virus pseudotype entry inhibition, cell reporter. Potency, µM (series often up to 37.9 µM), inactives show at the highest dose activity change, negative = inhibition, usual class: inhibitors; calls by dose curve; tested in HEK293 cells; also: potency is read from the fitted curve at half-maximal effect; % is scaled to controls: 0 for no effect and ±100 for the full control effect; nearly all actives have a fitted effect of over 50% in size
# Marburg entry inh: inhibitors of Marburg virus binding or cell entry | Potency, µM (series often up to 37.8 µM), without a hit: top-dose activity change, negative = inhibition, usual class: inhibitors | Marburg virus pseudotyped entry inhibition, cell reporter | actives 1.8% (n = 300,000); calls by dose curve; tested in HEK293 cells; also: potency is read from the fitted curve at half-maximal effect; % is scaled to controls: 0 for no effect and ±100 for the full control effect
# FMDV antiviral: blocks foot and mouth disease virus. FMDV antiviral cell-based qHTS. Potency, µM (series often up to 57.9 µM), inactives show at the top dose activity change, negative = inhibition, usual class: inhibitors. actives 1.2% (n = 410,000). AID 1159524; calls by dose curve; tested in HEK293T cells; also: read-out not given here; potency is read from the fitted curve at half-maximal effect; % is scaled to controls: 0 for no effect and ±100 for the full control effect; nearly all actives have a fitted effect of over 45% in size
# HCV inhibitor: blocks hepatitis C virus. Huh7.5.1 HCVcc-Cre infection, luciferase reporter, 44 h. Potency, µM (top dose mostly 41.8 µM), for inactives: at the top dose activity change, negative = inhibition, most hits filed as inhibitors. actives 3.4% (n = 340,000); active = well fitted inhibition curve with a large enough effect; inconclusive = small, poorly fitted or top-dose-only effect, or another doubt; inactive = no such curve, though single readings can be large or run the other way; also: potency is read from the fitted curve at half-maximal effect; % is scaled to controls: 0 for no effect and ±100 for the full control effect
#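 Infectious HCV cell culture screen: compound-treated cells (1,000/well, pre-plated 4 h) are infected with HCVcc-Cre at roughly 0.5 moi and grown 44 h. Infection is quantified by luciferase signal after 15 min substrate incubation at room temperature.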
# * hit, by the source's call; ? = inconclusive; / = no result shown; ! = not active in a repeat; [ ] = another dose, or the depositor's remark.
SMILES,Cycloheximide cs,Shiga inhibitor,LASV entry inh,Marburg entry inh,FMDV antiviral,HCV inhibitor
CCN(C(=O)c1cc2cc(OC)ccc2oc1=O)c1ccccc1,7.4,21.6,0.0%,-8.6%,-9.0%,-26.8%
COC(=O)c1cc(CSc2nc3ccccc3[nH]2)oc1C,32.3*,36.2*,?,?,-23.3%,?
Cc1cccc(NC(=O)COC(=O)c2ccc3c(=O)n4c(nc3c2)CCC4)c1,6.1,19.5,?,-21.8%,-10.4%,17.4%
CC(C)(C)Nc1nc(-c2ccc3c(c2)CCN3C(=O)C2CC2)cs1,43.1*,97.9*,?,?,10.8%,?
O=C1c2ccccc2C(=O)c2cc(NC(=O)C3CC3)ccc21,20.0*,32.5*,-10.4%,?,21.2%,0.3%
Cn1c(SCC(=O)N2CCCC2)nnc1-c1ccc(S(=O)(=O)N2CCCC2)cc1,-0.5,-18.3,-7.8%,-21.9%,-8.3%,14.5%
CC(C)c1ccc(N=C2NN=C(c3cccs3)CS2)cc1,40.8*,86.8*,?,?,34.7%,?
C=C1C(=O)C=C2CN(C(=O)c3ccccc3)[C@@](Cc3ccc(F)cc3)(C(=O)OC)[C@@H]12,-10.9,-30.5,20.6µM*,?,3.16µM*,?
COc1ccc2ccccc2c1/C=N/NC(=S)Nc1cc(S(=O)(=O)N2CCOCC2)ccc1N1CCOCC1,-1.9,-5.6,-0.5%,0.0%,-18.7%,?
c1ccc(CSc2ccc(-c3ccccn3)nn2)nc1,47.8*,97.7*,?,?,0.0%,?
Cc1cccc(NC(=S)/N=C(\N)Nc2nc(C)c3cc(C)ccc3n2)c1,-2.4,-5.2,-14.8%,?,5.8%,?
CC(C)C[C@@H](CSc1ccc(Br)cc1)N1CCN(C)CCC1=O,39.7*,56.7*,/,/,55.0%,?
COc1ccc2cc(C(N)=O)c(=Nc3ccccc3)oc2c1,4.3,23.6,?,26.5%[46.1 µM],-10.5%,?
CC(C)n1nnnc1SCC(=O)Nc1ccc2c(c1)OCO2,26.4*,69.8*,?,?,31.0%,0.3%
Cc1cccc(NC(=S)NNC(=O)c2cccc([N+](=O)[O-])c2)c1,19.3*,50.4*,11.7%,17.6%[46.1 µM],8.1%,-4.4%
COC(=O)c1coc(-c2ccc(C)cc2)c1C(=O)OC,39.0*,66.1*,?,26.6%,20.6%,-5.6%
Cc1ccc(-c2cc(C(F)(F)F)n3nc(-c4cccc(Br)c4)cc3n2)cc1,/,/,16.9%[46.1 µM],-3.9%[46.1 µM],-10.9%,/
Cc1nn(-c2ccccc2)c(C)c1/C=N/n1c(-c2ccccc2Br)n[nH]c1=S,9.5,14.8,12.6µM*,?,-10.3%,-19.8%
CCN1CCN(/C=N/c2nc3c(s2)CCCC3)CC1,18.6*,-19.2,?,5.8µM*,/,?
Cc1oc(-c2ccccc2)nc1C(=O)OCC(=O)NCc1ccccc1,/,/,/,/,-13.7%,-13.6%
CN(C)c1ccc(-c2noc(C3CCN(S(=O)(=O)c4cccc(Cl)c4)CC3)n2)cc1,2.7,-8.7,?,?,-15.7%,?
Fc1ccc(-c2ncc3ccccn23)cc1,32.6*,32.7,21.0%,11.9%,31.8%,10.3%
CC1CCCCN1C(=O)Cn1nnc(-c2cccnc2)n1 (stereo unspecified),1.5,11.9,2.0%,7.2%,/,18.5%
O=C(Nc1ccc(F)cc1F)Nc1csc2ccccc12,41.9*,117.2*,?,?,6.6%,?
Cc1cccc(-c2nnc(SCC(=O)N3CCCCC3)o2)c1,/,/,18.8%[46.1 µM],?,31.3%,/
SMILES,Cycloheximide cs,Shiga inhibitor,LASV entry inh,Marburg entry inh,FMDV antiviral,HCV inhibitor
COc1ccc(N=C2S/C(=C\c3cc(C)n(C)c3C)C(=O)N2CC(C)C)cc1,2.1,-14.6,-8.2%,-24.7%,-18.9%,10µM*
COc1cccc(-n2c(-c3ccco3)nc3c(cnn3-c3ccc(C)cc3)c2=O)c1,/,/,?,-23.9%[46.1 µM],?,/
CC(C)c1ccc(COc2ccc(C(=O)N3CCOCC3)cc2)cc1,15.8*,69.6,/,/,4.1%,?
CCn1c(SCc2ccc(C(=O)Nc3cc(C)cc(C)c3)cc2)nnc1-c1ccncc1,-1.1,2.2,-22.7%,?,17.8µM*,11.2µM*
O=c1[nH]c(=O)n(-c2ccccc2)c(O)c1/C=C1/C(c2ccccc2)=Nc2ccccc21,47.6*,30.2*,-13.7%,-14.9%,?,?
CCOC(=O)c1c(NC(C)=O)sc2c(OC)cccc12,4.4,-10.4,7.4%,-2.8%,1.1%,?
Cc1nnc(NCc2cccc(Cl)c2)c2ccccc12,-4.1,-11.7,2.9%,-9.1%[46.1 µM],-6.3%,?
O=C(CSc1ccc(-c2ccccn2)nn1)Nc1cccc(F)c1,41.6*,31.7*,?,?,-6.1%,?
O=C1CCCC(=O)N1c1ccc(Oc2ccc(Cl)cc2)cc1,21.5*,41.1*,0.8%,8.8%,-4.9%,12.3%
CCc1ccc(OCC(=O)Nc2cc3oc4ccccc4c3cc2OC)cc1,/,/,-0.6%[46.1 µM],-23.5%[46.1 µM],?,/
O=C(CSc1ncnc2sc3c(c12)CCCC3)N1CCC(c2noc3ccc(F)cc23)CC1,2.3,-8.2,-24.5%,?,3.2%,11.2µM*!
Cn1c(SCc2ccccc2)nnc1-c1ccc2c(c1)OCO2,49.0*,75.4*,?,1.8%,35.6%,5.3%
Cc1nc(NCc2ccccn2)c2c3c(sc2n1)CCCC3,-1.4,-9.4,-0.8%[46.1 µM],?,?,22.4µM*
COc1ccc(C(=O)n2c(N)nc3ccccc32)cc1OC,24.8*,/,-1.5%,-17.2%,44.0%,-4.3%
O=C(CN1C(=O)S/C(=C/C=C/c2ccccc2)C1=O)Nc1ccc(C(=O)O)cc1,10.5,37.2,?,4.3%[46.1 µM],29.2%,-16.7%
O=S(=O)(NOCc1ccc(Cl)cc1)c1ccc(Cl)cc1,-2.7,-3.3,/,/,-2.5%,-12.6%
S=c1[nH]nc(-c2ccc(Cl)cc2Cl)n1-c1ccc2c(c1)OCCO2,20.6*,46.3*,?,10.8%,29.2%,6.6%
O=C(NN=C1CCN(Cc2ccccc2)CC1)c1cc2ccccc2cc1O,1.0,15.3,14.0%,2.1%,12.0%,11.3%
COc1cccc(F)c1C(C[N+](=O)[O-])c1c(N)n(C)c(=O)n(C)c1=O (stereo unspecified),-4.7,-17.3,/,/,31.6µM*,7.94µM*
CCc1ccc(C(=O)COC(=O)c2n[nH]c3ccccc23)cc1,47.5*,87.0*,?,-24.3%,-9.0%,-18.6%
COC(=O)c1c(C(=O)OC)c(-c2ccc(OC)cc2)n2c1CCC2,-8.7,-3.7,/,/,-18.3%,-17.7%
O=C(c1noc2c1CCc1ccccc1-2)N1CCc2ccccc2C1,28.4*,60.5*,/,0.4%,/,-19.7%

# Bioassay records: PubChem, National Center for Advancing Translational Sciences (NCATS)
